Screening results from PubChem.
A selection: hits, their analogues and other compounds. The true share with any hit is near 3%.
Mtb BioA inh: inhibitors of Mycobacterium tuberculosis BioA enzyme. purified M. tuberculosis BioA enzyme, plate reader. inhibition, % at 9.99 µM. hit rate 0.096% among 360,000; in the data active = inhibition above about 40%
GDH-TPI counter-1: counter-screen for M. tuberculosis FBA inhibitors: GDH-TPI coupled enzymes | GDH-TPI coupled enzyme counterscreen, NADH absorbance | inhibition, % at 4.8 µM | hit rate 1.2% among 360,000 | AID 588335; in the data active = inhibition above about 30%;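 also: 0% = DMSO wells and 100% = wells lacking the enzyme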
BH1578 lux ind: quorum light induction in luxS cqsA deficient V. cholerae; activation, % at 18.7 µM; V. cholerae BH1578 lux reporter, luminescence, 6 h; AID 588436; hit rate 0.16% among 350,000; in the data active = activation mostly above about 9.7%, no sharp cut-off
FBA Mtb inh: inhibitors of M. tuberculosis fructose-bisphosphate aldolase | P9WQA3 | purified M. tuberculosis FBA, fluorescence read-out | inhibition, % at 1 µM | hit rate 2.3% among 360,000;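 also: 0% = vehicle and 100% = reference inhibitor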
Target sequence (P9WQA3 whole entry, looked up): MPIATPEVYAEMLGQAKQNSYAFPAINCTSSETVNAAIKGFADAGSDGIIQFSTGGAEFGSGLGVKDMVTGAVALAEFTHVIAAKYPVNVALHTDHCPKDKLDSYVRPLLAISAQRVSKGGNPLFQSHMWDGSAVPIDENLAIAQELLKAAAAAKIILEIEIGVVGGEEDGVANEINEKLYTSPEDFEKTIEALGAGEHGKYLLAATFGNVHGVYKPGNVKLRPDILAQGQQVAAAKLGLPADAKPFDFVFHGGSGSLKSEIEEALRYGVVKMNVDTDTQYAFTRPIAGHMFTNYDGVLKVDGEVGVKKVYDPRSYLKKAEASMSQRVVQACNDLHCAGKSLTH
Mtb FBA inh conf: confirmation of M. tuberculosis fructose-bisphosphate aldolase inhibitors. shares compounds with FBA Mtb inh. purified M. tuberculosis FBA, fluorescence read-out. inhibition, % at 1 µM. hit rate 78% among 5,600. AID 651616;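 also: 0% = vehicle wells and 100% = reference inhibitor wells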
GDH-TPI counter-2: GDH-TPI inhibition counter-screen for FBA inhibitors; shares compounds with FBA Mtb inh; GDH-TPI coupled enzyme counterscreen, fluorescence; inhibition, % at 1 µM; hit rate 81% among 5,600; in the data active = inhibition above about 10%
GDH-TPI dose: counter-screen for M. tuberculosis FBA inhibitors: GDH-TPI dose response | hit rate 79% among 170 | GDH-TPI coupled enzyme assay, fluorescence, artifact counterscreen | AID 652145 | IC50, µM | shares compounds with FBA Mtb inh; call rule not given here
Active calls of the source: *; i = inactive; nt = no result shown; + = active, no number. Rule as the data show it, unless noted: active = inhibition above about 27%; inactive = the rest.

SMILES	Mtb BioA inh	GDH-TPI counter-1	BH1578 lux ind	FBA Mtb inh	Mtb FBA inh conf	GDH-TPI counter-2	others
N#Cc1cc2c(=O)n3ccccc3nc2n(-c2ccc(Cl)cc2)c1=O	-2	2	-1	49*	10	-5
CCOC(=O)c1c(-c2ccccc2)[nH]c2ccc(O)cc12	3	19	-1	40*	55*	49*
CCOc1ccc(Br)cc1C(=O)N/N=C/c1c[nH]c2ccccc12	-1	11	1	0	nt	nt
Cc1ccc(F)cc1NC(=O)CCNC(=O)c1ccc([N+](=O)[O-])cc1	-2	0	-1	37*	163*	124*
COc1ccc(/C=N/n2c(N)c(S(=O)(=O)c3cccs3)c3nc4ccccc4nc32)cc1OC	0	11	nt	3	nt	nt
Cc1ccc(/C=C/C(=O)N2CCN(c3ccc(F)cc3)CC2)o1	1	15	i	58*	38*	36*
CCCN1C[C@@H](C)[C@H](OC)CN(C)C(=O)c2cc(NS(=O)(=O)CC)ccc2OC[C@@H]1C	0	nt	nt	nt	nt	nt
Cc1noc(C)c1NC(=O)Nc1ccc2c(c1)C(=O)N([C@H](C)CO)C[C@H](C)[C@H](CN(C)C(=O)Nc1ccc(C(F)(F)F)cc1)OCCCC[C@@H](C)O2	3	nt	nt	nt	nt	nt
C[C@@H]1CN([C@@H](C)CO)C(=O)c2cc(NC(=O)Nc3ccccc3)ccc2O[C@H]1CN(C)C(=O)Nc1ccc(C(F)(F)F)cc1	-1	nt	nt	nt	nt	nt
C[C@@H]1CN([C@H](C)CO)C(=O)c2cc(NS(C)(=O)=O)ccc2O[C@@H](C)CCCCO[C@H]1CN(C)Cc1ccc(C(F)(F)F)cc1	2	nt	nt	nt	nt	nt
COC(=O)C(Cc1ccccc1)NC(=O)CCC(=O)NC(C)CCc1ccccc1 (stereo unspecified)	-2	-2	i	-2	nt	nt
COc1ccc(CCNC(=O)c2ccc3c(c2)N(Cc2ccc(F)cc2)CCS3)cc1OC	0	4	i	72*	55*	33*
O=C(C[C@@H]1CC[C@H]2NC[C@@H](O)COC[C@@H]2O1)NCc1ccc2c(c1)OCO2	-2	nt	nt	nt	nt	nt
CC(C)NC(=O)N(C)C[C@@H]1OCCCC[C@@H](C)Oc2ccc(N(C)C)cc2C(=O)N([C@@H](C)CO)C[C@H]1C	-2	nt	nt	nt	nt	nt
CCCCc1cc(=O)oc2c(C)c(OCc3nn[nH]n3)ccc12	2	12	0	28*	59*	43*
C=C(c1ccccc1)c1ccc(N(C)C)cc1	-2	10	-13	2	nt	nt
CC(C)c1cc(Cn2c3ccccc3c(=O)n2C(C)CBr)on1 (stereo unspecified)	-3	nt	nt	96*	70*	46*
O=C(C[C@@H]1CC[C@H]2[C@@H](COC[C@@H](O)CN2Cc2ccccc2F)O1)NCc1ccccc1F	1	nt	nt	nt	nt	nt
CCOC(=O)C1CCCN(c2oc(-c3ccc(F)cc3)nc2C#N)C1 (stereo unspecified)	4	3	0	30*	+	197*
O=C(N[C@H]1CC[C@@H](CC(=O)N2CCN(c3ccccc3)CC2)O[C@@H]1CO)c1ccccc1	0	nt	nt	nt	nt	nt
Oc1ccc(/C=N/Nc2ccc(C(F)(F)F)cn2)cc1	nt	19	-1	-2	nt	nt
CCOCCCNC(=O)c1cc2c(=O)n(CC)c3ccccc3c2s1	13	12	-1	59*	+	+
Cc1cc(-n2c(C)cc(C(=O)COc3ccc4ccc(=O)oc4c3)c2C)no1	nt	3	-6	28*	60*	59*
CCn1cnc2c(oc3ccccc32)c1=O	-2	1	-3	44*	177*	127*
CC=Cc1ccc2n(c1=O)C[C@@H]1[C@@H](CO)[C@H](C(=O)Nc3ccccc3)[C@H]2N1C(=O)CC (mixture of isomers)	-1	nt	nt	nt	nt	nt
SMILES	Mtb BioA inh	GDH-TPI counter-1	BH1578 lux ind	FBA Mtb inh	Mtb FBA inh conf	GDH-TPI counter-2	others
Cn1c2ccccc2c(=O)c2ccc(Cl)cc21	0	6	i	106*	64*	44*
C[C@@H]1CN([C@H](C)CO)C(=O)Cc2cc(NS(=O)(=O)c3ccc(Cl)cc3)ccc2O[C@@H]1CN(C)C(=O)NC1CCCCC1	3	nt	nt	nt	nt	nt
CCN(CC)S(=O)(=O)c1cccc(C(=O)N/N=C/c2ccc(N3CCOCC3)cc2)c1	-1	26	0	28*	-4	-2
CCc1cc2c3c(c(=O)oc2cc1OC)CCCC3	-2	10	i	67*	77*	53*
COc1ccc(N2C(=O)CSC2c2cccc(F)c2)cc1 (stereo unspecified)	1	-5	i	39*	181*	154*
c1ccc2c(c1)[nH]c1c(N3CCN(C4CCCCC4)CC3)ncnc12	9	7	0	33*	40*	22*
COc1ccc(-c2coc3cc(O)c(OC)cc3c2=O)cc1	-2	34*	i	44*	84*	54*
O=C(NC1CC1)c1ccc2c(c1)N(Cc1ccc(Cl)cc1)CCS2	0	7	i	106*	54*	48*
CCN(CC)c1ccc(/C=N/NC(=O)c2ccc(Br)o2)cc1	nt	22	-1	-2	nt	nt
COC(=O)CN(c1ccc2c(c1)OCCO2)S(=O)(=O)c1ccccc1	-2	1	i	37*	12	-1	GDH-TPI dose=>10
C[C@H]1CN([C@@H](C)CO)C(=O)c2cc(-c3cccc(F)c3)cnc2O[C@@H]1CN(C)Cc1cccnc1	3	nt	nt	nt	nt	nt
Cc1ccc2oc(=O)c3cc(C(=O)NCCCN4CCN(C)CC4)sc3c2c1	1	22	i	14	nt	nt
COc1cc(/C=C2/NC(=O)N(Cc3ccccc3F)C2=O)cc(OC)c1O	nt	11	0	1	nt	nt
CCOC(=O)c1cc(CC)sc1NC(=O)CSc1nc2ccccc2c(=O)n1Cc1ccco1	-2	-1	-1	-2	nt	nt
Cc1c(C)c2c(OCC(=O)NCc3ccco3)cc3c(c2oc1=O)CCC(C)(C)O3	-1	16	-1	34*	+	+
O=C(O)c1cc(Cl)nc2ccccc12	-1	-14	i	-4	nt	nt
O=C(NCC[C@H]1CC[C@H](NC(=O)C2CCC2)[C@@H](CO)O1)c1ccc(F)cc1	5	nt	nt	nt	nt	nt
O=C(CCN1C(=O)c2cccc3cccc(c23)C1=O)NCC1CCCO1 (stereo unspecified)	0	25	i	34*	156*	97*
COc1ccc(NC(=O)Nc2ccc3c(c2)C(=O)N([C@H](C)CO)C[C@H](C)[C@H](CN(C)C(=O)Nc2c(C)noc2C)OCCCC[C@H](C)O3)cc1	0	nt	nt	nt	nt	nt
O=C(c1ccccc1F)N1C[C@H]2[C@@H](c3ccccc31)[C@@H](CO)N2C(=O)c1ccccc1	-3	nt	nt	nt	nt	nt
O=c1[nH]c2c(oc3ccccc32)c(=O)n1Cc1ccccc1	-1	2	i	16	nt	nt
